# Results reported in PubChem BioAssay AID591 (National Center for Advancing Translational Sciences (NCATS), 2007).
# The whole screen tested about 59,000 compounds, of which about 60 (0.1%) were called active. No rule for the calls is given here. The list comes from a sample in which actives are over-represented; it also holds similar structures and randomly drawn compounds.
# Test: qHTS Assay for Spectroscopic Profiling in A488 Spectral Region
# Conditions: compound autofluorescence; max dye equivalency: Compound Type: qHTS ECL - SigmaAldrich, hits give high values unless noted; outcome: dye equivalency, Compound Type: qHTS ECL - MLSMR unless noted
# From the text: NIH Molecular Libraries Screening Centers Network [MLSCN]
# NIH Chemical Genomics Center [NCGC]
# Occasionally, the artifactual effect may originate from the compounds own spectral or other biophysical properties which generally tend to track its assay concentration. Pre-screening/profiling the library with respect to the compounds spectral properties should help one exclude false positives early on. While the most informative fluorescent profiling data set is obtained by performing a full excitation and emission scan of each well by using a monochromator-based plate reader, such an approach is practical only on a very limited scale as scanning each well requires long time. An alternative approach, applied here, is to perform plate reader scans using selected excitation and emission wavelength pairs to generate a multidimensional relational database that correlates compound concentration and the respective relative fluorescence intensity at a given wavelength set. A standard curve of Alexa 488 (A488) present on each plate as six-point concentration series, was used to compute a normalized fluorescence response, termed dye-equivalent concentration, for each compound at each concentration.
# NCGC Assay Protocol Summary:
# 100 mM Tris buffer, pH 8.0
# The wells in columns 1 through 4 of a Kalypsys polypropylene 1536-well compound plate were filled with standard solutions of fluorophore corresponding to the spectral region of interest. Solutions of A488 were placed in the following wells: Y1, Z1: 3 mM, Y2, Z2: 300 uM, Y3, Z3: 30 uM, Y4, Z4: zero (DMSO), AA1, AB1: 3 uM, AA2, AB2: 900 nM, AA3, AB3: 300 nM, AA4, AB4: zero (DMSO).
# Six uL of buffer were dispensed to 1536-well Greiner black plates. Compounds and dye standards (23 nL) were transferred via Kalypsys PinTool. The plates were incubated for 15 min at room temperature, and then read on ViewLux (Perkin-Elmer) High-throughput CCD imager using 480 nm and 540 nm excitation and emission filter set.
# Keywords: NIH Roadmap, MLSCN, MLI, MLSMR, qHTS, NCGC, A488, A-488, Fluorescent Profiling.
SMILES,outcome,max dye equivalency
CC[C@H](c1ccccc1)c1cc(C(C)(C)C)cc(C(C)(C)C)c1O,"inactive [dye equivalency, Compound Type: qHTS ECL - NCI]",–
C=CCOc1ccc(C2/C(=C(\O)c3c(C)[nH]c(C(=O)OC)c3C)C(=O)C(=O)N2CCN(C)C)cc1 (configuration not stated),"inactive [dye equivalency, Compound Type: qHTS ECL - DPISMR]",–
CC(=NC1CCN(Cc2ccccc2)CC1)c1c(O)[nH]c(=O)[nH]c1=O,"inactive [dye equivalency, Compound Type: qHTS ECL - DPISMR]",–
c1cnc(NC2C3CC4CC(C3)CC2C4)nc1 (configuration not stated),inactive,–
COc1ccc(OCC(=O)OCC(=O)Nc2ccc(S(=O)(=O)N3CCCCC3)cc2)cc1,inactive,–
O=C(NCc1ccc(Cl)cc1)c1cc2c(nc3sccn32)s1,inactive,–
COc1ccc(CCN2C(=O)c3[nH]nc(-c4ccccc4O)c3C2c2ccc(C)cc2)cc1OC (configuration not stated),"inactive [dye equivalency, Compound Type: qHTS ECL - DPISMR]",–
Cc1ccc(S(=O)(=O)N2CCN(Cc3cccc(C)c3O)CC2)cc1,inactive,–
COc1ccc(-c2nc3cnc(OC)nc3n(Cc3ccc(F)cc3)c2=O)cc1,"inactive [dye equivalency, Compound Type: qHTS ECL - Pharmacopeia]",–
Cc1cccc(N)c1SC1CCCCC1O (configuration not stated),inactive,–
O=C(Oc1ccc2c(c1)CN(Cc1ccccc1)CO2)c1ccccc1,"inactive [dye equivalency, Compound Type: qHTS ECL - NCI]",–
COc1ccc(OC)c(CN2C(=O)CCC2(C)C(=O)NC2CCCCCC2)c1 (configuration not stated),inactive,–
CC(Sc1sc(=S)sc1SC(C)C(=O)O)C(=O)O (configuration not stated),inactive,–
COc1ccc(-c2nc3cnc(Oc4ccccc4)nc3n(Cc3cccs3)c2=O)cc1,"inactive [dye equivalency, Compound Type: qHTS ECL - Pharmacopeia]",–
Cc1ccc(NC2=NC(c3ccccc3)n3c(nc(C)cc3=O)N2)cc1 (configuration not stated),"inactive [dye equivalency, Compound Type: qHTS ECL - DPISMR]",–
CC1(C)CC(=O)C2=C(C1)NCN(CCCN1CCOCC1)C2,"inactive [dye equivalency, Compound Type: qHTS ECL - DPISMR]",–
CCOC(=O)Nc1ccccc1N1C(=O)c2ccccc2C1=O,inactive,–
O=C(O)[C@@H]1[C@@H](C(=O)O)[C@]23C[C@@]2(C(=O)O)[C@]2(C(=O)O)CCC3=C3CCCC312,"inactive [dye equivalency, Compound Type: qHTS ECL - NCI]",–
Cc1cnc(CNc2cc(-c3c(C)noc3C)ncn2)cn1,"inactive [dye equivalency, Compound Type: qHTS ECL - Pharmacopeia]",–
ClC(Cl)(Cl)C(N1CCN(c2ccccc2)CC1)N1CCN(c2ccccc2)CC1,"inactive [dye equivalency, Compound Type: qHTS ECL - NCI]",–
c1ccc(-c2cn3cccnc3n2)cc1,inactive,–
CN(Cc1ccco1)c1cc(-c2ccccc2C(F)(F)F)ncn1,"inactive [dye equivalency, Compound Type: qHTS ECL - Pharmacopeia]",–
CCC(C)n1[nH]c(=O)cc1N (configuration not stated),inactive,–

SMILES,outcome,max dye equivalency
Cc1ccc(C(=O)NC2CC(C)(C)NC(C)(C)C2)c(C)c1,inactive,–
COc1cc(OC)cc(C(=O)Nc2ccc(-c3nc4ccccc4o3)c(O)c2)c1,inactive,–
O=c1c(-c2cc(F)cc(F)c2)nc2cnc(Oc3ccccc3)nc2n1C[C@H]1CCCO1,"inactive [dye equivalency, Compound Type: qHTS ECL - Pharmacopeia]",–
Cc1ccc(Oc2nc3ccccc3n3c(C)nnc23)cc1,"inactive [dye equivalency, Compound Type: qHTS ECL - DPISMR]",–
CN(C)C(=O)/N=N\C(=O)N(C)C,"inactive [dye equivalency, Compound Type: qHTS ECL - SigmaAldrich]",–
CCOC(=O)c1c(N)c(C#N)nn1-c1ccccc1C(=O)OC,"inactive [dye equivalency, Compound Type: qHTS ECL - DPISMR]",–
COc1ccccc1CNc1ncncc1-c1cccnc1,"inactive [dye equivalency, Compound Type: qHTS ECL - Pharmacopeia]",–
CN(C)c1ccc(CNC23CN4CN(CN(C4)C2)C3)cc1,"inactive [dye equivalency, Compound Type: qHTS ECL - DPISMR]",–
COC(=O)c1ccc(Oc2nc(NC(C)C)nc(SC)n2)cc1,"inactive [dye equivalency, Compound Type: qHTS ECL - DPISMR]",–
CCCc1cc(=O)[nH]c(SCc2ccc(C#N)cc2)n1,"inactive [dye equivalency, Compound Type: qHTS ECL - DPISMR]",–
Clc1ccccc1-c1cc(NCCN2CCOCC2)ncn1,"inactive [dye equivalency, Compound Type: qHTS ECL - Pharmacopeia]",–
Cn1c(CC(=O)Nc2ccccc2)nnc1SCC(=O)c1ccccc1,"inactive [dye equivalency, Compound Type: qHTS ECL - DPISMR]",–
CS(=O)(=O)c1ccc2nc(NC(=O)CN3CCCCCC3)sc2c1,inactive,–
Cn1c(=S)c2[nH]c(SCCCc3ccccc3)nc2n(C)c1=O,"inactive [dye equivalency, Compound Type: qHTS ECL - NCI]",–
Cc1cc(C)n2nc(C(=O)Oc3ccc4c(c3)OCO4)nc2n1,inactive,–
Oc1c(C(c2ccccn2)N2CCOCC2)ccc2cccnc12 (configuration not stated),inactive,–
O=C(NC1CCCCC1)N1CCc2[nH]c3ccccc3c2C1,"inactive [dye equivalency, Compound Type: qHTS ECL - DPISMR]",–
c1cncc(-c2nc(N3CCNCC3)c3ccccc3n2)c1,"inactive [dye equivalency, Compound Type: qHTS ECL - Pharmacopeia]",–
Clc1ccc(Cn2ncc3c(NCc4cccnc4)ncnc32)cc1,"inactive [dye equivalency, Compound Type: qHTS ECL - DPISMR]",–
COc1ccccc1CNc1ncncc1-c1cccc(NS(C)(=O)=O)c1,"inactive [dye equivalency, Compound Type: qHTS ECL - Pharmacopeia]",–
Cc1nc2cnc(Nc3ccccc3)nc2n(Cc2ccc(F)cc2)c1=O,"inactive [dye equivalency, Compound Type: qHTS ECL - Pharmacopeia]",–
CCC(=O)Nc1ccc(C(=O)Nc2ccc3c(c2)C(=O)N(CC2CCCO2)C3=O)cc1 (configuration not stated),"inactive [dye equivalency, Compound Type: qHTS ECL - DPISMR]",–
c1n[nH]c(NCc2ccc3c(c2)OCO3)n1,inactive,–

SMILES,outcome,max dye equivalency
O=C1c2ccncc2C(=O)N1C1CCCCC1,inactive,–
O=C(c1ccco1)N1CCN(CC(=O)N(C2CCCCC2)C2CCS(=O)(=O)C2)CC1 (configuration not stated),inactive,–
CCCCOc1ccc(NC(=O)CSCC(=O)OCC)cc1,inactive,–
CC(C)C1N=C2c3ccccc3N=C(SCC(=O)c3ccc(O)c(O)c3)N2C1=O (configuration not stated),"inactive [dye equivalency, Compound Type: qHTS ECL - DPISMR]",–
CC1CN(C2CCN(C(=O)COc3ccccc3)CC2)CC(C)O1 (configuration not stated),inactive,–
COc1ccc(OCC(=O)OCCN(C)C)cc1,inactive,–
CN1CCN(S(=O)(=O)c2ccc3[nH]cc(C(=O)O)c(=O)c3c2)CC1,"inactive [dye equivalency, Compound Type: qHTS ECL - DPISMR]",–
COCCn1c(=O)c(-c2ccc(OC)cc2)nc2cnc(Oc3cccc(Cl)c3)nc21,"inactive [dye equivalency, Compound Type: qHTS ECL - Pharmacopeia]",–
CN(C)c1cc2c(Nc3ccc4c(cnn4Cc4ccccc4)c3)ncnc2cn1,"inactive [dye equivalency, Compound Type: qHTS ECL - SigmaAldrich]",–
CS(=O)(=O)N(CC(=O)NCc1ccco1)c1ccc2c(c1)OCO2,"inactive [dye equivalency, Compound Type: qHTS ECL - DPISMR]",–
O=C(O)c1c(Br)c(Br)c(Br)c(Br)c1C1c2ccc(O)cc2Oc2cc(O)ccc21,–,"15 nM [Compound Type: qHTS ECL - NCI, hits give high values] (active)"
COc1ccc(-c2nc3cnc(N(C)C)nc3n(Cc3cccs3)c2=O)cc1,"inactive [dye equivalency, Compound Type: qHTS ECL - Pharmacopeia]",–
Cc1nnc(C)n1/N=C/c1ccc(C(C)C)cc1,inactive,–
O=C(CN1CCN(c2ncc(C(F)(F)F)cc2Cl)CC1)Nc1ccc2c(c1)OCO2,inactive,–
CCOC(=O)c1cc2n(c1N)-c1ccccc1C2=O,–,"39 nM [Compound Type: qHTS ECL - DPISMR, hits give high values] (active)"
CCc1nc(C)cn1S(=O)(=O)c1cc(OC)c(C)cc1C,inactive,–
COc1ccc(C2/C(=C(/O)c3ccc(OC(C)C)cc3)C(=O)C(=O)N2CCCN2CCOCC2)cc1 (configuration not stated),inactive,–
CN(C)c1ncc2nc(-c3ccc(F)cc3)c(=O)n(Cc3ccc(F)cc3)c2n1,"inactive [dye equivalency, Compound Type: qHTS ECL - Pharmacopeia]",–
CC(C)NC(=O)N1CC[C@@]2(CCCN(C(=O)c3ccco3)C2)C1,"inactive [dye equivalency, Compound Type: qHTS ECL - Pharmacopeia]",–
O=C(O)C1CCCCC1C(=O)Nc1ccc(Cl)cc1 (configuration not stated),"inactive [dye equivalency, Compound Type: qHTS ECL - DPISMR]",–
CNC(=O)n1ccc(C(=O)N2CCCCC2)n1,"inactive [dye equivalency, Compound Type: qHTS ECL - DPISMR]",–
